The source made the active and inactive calls. How the calls were made is not given here.
Assay: modulation of C. elegans fzo-1 (AID 1259413);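 further: fzo-1 mutant C. elegans worms in liquid wells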
Conditions: C. elegans fzo-1 modulator screen, mean read-out; hits give high values

Mean signal, inactive:
CNCCC(Oc1ccc(C(F)(F)F)cc1)c1ccccc1 (stereo unspecified) 190
COc1ccc(/C=C/C(=O)Nc2ccccc2C(=O)O)cc1OC 225
COC(=O)[C@H](c1ccccc1Cl)N1CCc2sccc2C1 252
CC(C)NCC(O)COc1cccc2ccccc12 (stereo unspecified) 249
O=[N+]([O-])c1cccc2cn[nH]c12 242
CS(=O)(=O)c1ccc(C2=C(c3ccccc3)C(=O)OC2)cc1 215
Cc1occc(=O)c1O 263
CN(C)c1nc(N(C)C)nc(N(C)C)n1 270
COc1ccc(-c2cc(=O)c3c(OC)c(OC)c(OC)c(OC)c3o2)cc1OC 277
C[N+]1(C)CCCC(OC(=O)C(O)(c2ccccc2)c2ccccc2)C1 (stereo unspecified) 266
CC1=C(/C=C/C(C)=C/C=C/C(C)=C\C(=O)O)C(C)(C)CCC1 236
CCc1ccc(CCOc2ccc(CC3SC(=O)NC3=O)cc2)nc1 (stereo unspecified) 259
CC(C(=O)O)c1ccc(-c2ccccc2)c(F)c1 (stereo unspecified) 239
CC[C@H]1OC(=O)[C@H](C)[C@@H](O[C@H]2C[C@@](C)(OC)[C@@H](O)[C@H](C)O2)[C@H](C)[C@@H](O[C@@H]2O[C@H](C)C[C@H](N(C)C)[C@H]2O)[C@](C)(OC)C[C@@H](C)C(=O)[C@H](C)[C@@H](O)[C@]1(C)O 229
C[C@H]1COc2c(N3CCN(C)CC3)c(F)cc3c(=O)c(C(=O)O)cn1c23 274
CC(C)NCC(O)COc1ccc(CC(N)=O)cc1 (stereo unspecified) 244

Reference: PubChem BioAssay
